# Source: the antibiotic and cytotoxicity screens of Wong et al. (2023)
# About 3,300 (8.5%) of roughly 39,000 compounds were called active. This is one part of a sample in which actives are shown more often than they occur.
# Test system: HepG2
# Test: cytotoxicity call (relative viability < 0.9)
# Conditions: 10 µM
row,SMILES,cytotoxicity call
1,C[C@H]1CN([C@@H](C)CO)C(=O)c2cccc(NC(=O)Nc3ccc(F)cc3)c2O[C@H]1CN(C)CC1CCCCC1,inactive
2,CN(C)CC(=O)N[C@H]1C=C[C@@H](CC(=O)NCCN2CCCCC2)O[C@@H]1CO,active
3,C[C@@H]1CN([C@@H](C)CO)C(=O)c2cc(NS(=O)(=O)c3cn(C)cn3)ccc2O[C@@H]1CN(C)Cc1ccc(C(=O)Nc2ccccc2N)cc1,inactive
4,COc1ccc(S(=O)(=O)N(C)C[C@@H]2Oc3ccc(NC(=O)Cc4ccccc4)cc3CC(=O)N([C@@H](C)CO)C[C@H]2C)cc1,inactive
5,C[C@@H]1CN([C@@H](C)CO)C(=O)Cc2cc(NC(=O)Nc3ccccc3)ccc2O[C@H]1CN(C)C(=O)Nc1ccc(C(F)(F)F)cc1,inactive
6,C[C@@H]1CN([C@H](C)CO)C(=O)c2cc(NC(=O)Cc3ccccc3)ccc2O[C@@H](C)CCCCO[C@H]1CN(C)C(=O)Nc1ccccc1,active
7,COc1ccc(S(=O)(=O)Nc2ccc3c(c2)C(=O)N([C@H](C)CO)C[C@H](C)[C@H](CN(C)C(=O)Nc2cccc4ccccc24)OCCCC[C@@H](C)O3)cc1,inactive
8,C[C@@H]1CN([C@H](C)CO)C(=O)Cc2cc(NC(=O)Nc3cccc4ccccc34)ccc2O[C@H]1CN(C)Cc1ccc2c(c1)OCO2,inactive
9,C[C@H](CO)N1C[C@H](C)[C@H](CN(C)Cc2ccc(Oc3ccccc3)cc2)Oc2ccc(NC(=O)CCCN(C)C)cc2CC1=O,inactive
10,C[C@@H]1CN([C@H](C)CO)C(=O)c2cccc(NS(=O)(=O)c3ccc(F)cc3)c2O[C@H]1CN(C)S(=O)(=O)c1ccccc1,inactive
11,CC(C)NC(=O)Nc1ccc2c(c1)C(=O)N([C@@H](C)CO)C[C@H](C)[C@@H](CN(C)Cc1ccc(Cl)c(Cl)c1)OCCCC[C@H](C)O2,inactive
12,NCCc1c(C(=O)O)[nH]c2ccc(Br)cc12,inactive
13,COc1ccc(S(=O)(=O)Nc2ccc3c(c2)C(=O)N([C@H](C)CO)C[C@H](C)[C@H](CN(C)C(=O)Nc2ccc4c(c2)OCO4)OCCCC[C@H](C)O3)cc1,inactive
14,CC=C(C)C(=O)O[C@H]1[C@H](OC(C)=O)[C@]2(CO)[C@H](O)C[C@]3(C)C(=CC[C@@H]4[C@@]5(C)CC[C@H](O[C@@H]6O[C@H](C(=O)O)[C@@H](O[C@@H]7O[C@H](CO)[C@@H](O)[C@H](O)[C@H]7O)[C@H](O)[C@H]6O[C@@H]6O[C@H](CO)[C@@H](O)[C@H](O)[C@H]6O)[C@](C)(CO)[C@@H]5CC[C@]43C)[C@@H]2CC1(C)C,active
15,N[C@@H](Cc1ccc(Cl)cc1)C(=O)O,inactive
16,CC1(C)CC[C@]2(C(=O)O[C@@H]3O[C@H](CO)[C@@H](O)[C@H](O)[C@H]3O)CC[C@]3(C)C(=CC[C@H]4[C@@]5(C)CC[C@@H](O[C@@H]6O[C@H](C(=O)O)[C@@H](O[C@@H]7OC[C@@H](O)[C@H](O)[C@H]7O)[C@H](O[C@@H]7OC[C@](O)(CO)[C@H]7O)[C@H]6O)C(C)(C)[C@@H]5CC[C@]43C)[C@@H]2C1,inactive
17,C[C@@H]1CN([C@H](C)CO)C(=O)c2cccc(NC(=O)C3CCOCC3)c2O[C@H]1CN(C)S(=O)(=O)c1cccs1,inactive
